Screens: PubChem BioAssay, National Center for Advancing Translational Sciences (NCATS)
Tb PYK inh: qHTS of Trypanosoma Brucei Inhibitors | TbPYK enzyme, Kinase-Glo Plus ATP luminescence, 45 min | 0.12% of 410,000 active | Potency, µM (series often up to 76.8 µM), hits mostly inhibitors | AID 624173, 2012; further: nearly all actives have a fitted effect of over 50% in size
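Assay buffer: 50 mM TEA pH 7.2, 100 mM KCl, 10 mM MgCl2, 0.05% BSA, 0.01% Tween-20. Pyruvate kinase from T. brucei plus substrate met compound, then ADP (130 uM final). Luminescence was read post 45 min RT.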
LmPK inhibitor: qHTS Assay for Inhibitors of Leishmania Mexicana Pyruvate Kinase (LmPK); Q27686; purified LmPK, Kinase-Glo ATP luminescence, 1 h; Potency, µM (series often up to 57.5 µM), hits mostly inhibitors; 0.37% of 290,000 active; AID 1721, 2009
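Screened at intermediate enzyme activity to detect both inhibitors and activators: LmPK at 0.1 nM, with a 0.5 nM enzyme column as activation reference. PEP 0.5 mM, ADP 0.1 mM; ATP detected by luminescence after 1 h.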
FBPA Giardia inh: qHTS Assay for Inhibitors of Fructose-1,6-bisphosphate Aldolase from Giardia Lamblia; A8B2U2; purified Giardia FBPA; Potency, µM (titrated, usually from 59.6 µM), most hits filed as inhibitors; 0.71% of 290,000 active; AID 2451, 2010; further: nearly all actives have a fitted effect of over 55% in size
Target sequence (A8B2U2 whole entry, looked up): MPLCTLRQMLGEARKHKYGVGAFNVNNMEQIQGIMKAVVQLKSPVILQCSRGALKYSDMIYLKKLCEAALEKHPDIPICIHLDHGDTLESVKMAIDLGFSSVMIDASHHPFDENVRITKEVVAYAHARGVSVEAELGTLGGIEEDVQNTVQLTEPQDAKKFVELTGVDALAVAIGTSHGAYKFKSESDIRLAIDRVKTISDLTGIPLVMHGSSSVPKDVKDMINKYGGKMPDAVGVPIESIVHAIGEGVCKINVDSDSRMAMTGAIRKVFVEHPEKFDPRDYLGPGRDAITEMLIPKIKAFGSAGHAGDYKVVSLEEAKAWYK
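40 nM FBPA preincubated 10 min at RT with compound (up to 57.5 uM final), then substrate plus GAPDH/TPI/NAD/arsenate coupling and diaphorase/resazurin added. Fluorescence read after 20 min at RT, 525/598 nm.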
CHX counter: Cycloheximide Counterscreen for Small Molecule Inhibitors of Shiga Toxin | 12% of 300,000 active | max response, % | cell reporter, cycloheximide protein synthesis inhibition counterscreen; in the data active means max response mostly above about 13%, no sharp cut-off; inactive means mostly below about 14%; further: read at 38.3 µM for the half of the compounds with a filed dose
RE007 growth inh: qHTS Assay for Inhibitors of the HIV-1 protein Vpr. S. pombe RE007 Vpr strain, BacTiter-Glo ATP luminescence, 24 h. Potency, µM (doses to about 92.2 µM), actives largely listed as inhibitors. 0.21% of 360,000 active. AID 651644, 2012; active means well fitted falling curve with a large enough effect; inconclusive means small, poorly fitted or top-dose-only effect; inactive means no such curve, though single readings can be large or run the other way; further: nearly all actives have a fitted effect of over 50% in size
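Fission yeast strain RE007, carrying one chromosomally integrated HIV-1 vpr copy, was seeded at OD 0.01 in PMG+AL medium with 23 nL pinned compound. After 24 h at 30 °C and 99% humidity, viability was read by BacTiter-Glo luminescence.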
Shiga inhibitor: A qHTS for Small Molecule Inhibitors of Shiga Toxin; Vero cells, Shiga toxin protein synthesis inhibition reporter; 9.2% of 290,000 active; inhibition, % at 38.7 µM; in the data active means inhibition mostly above about 28%, no sharp cut-off; inactive means mostly below about 43%
Numbers stand for hits; 0 = inactive; ? = inconclusive; - = no result given; + = active, no number; [ ] = another dose, or the depositor's remark. The full list was thinned out, with hits kept by preference. Unless noted, the call rests on the fitted dose curve; in most records, active means well fitted curve in the direction sought with a large enough effect; inconclusive means small, poorly fitted or top-dose-only effect, or another doubt; inactive means no such curve, though single readings can be large; an effect the other way counts as inactive or inconclusive.

SMILES	Tb PYK inh	LmPK inhibitor	FBPA Giardia inh	CHX counter	RE007 growth inh	Shiga inhibitor
CC1(C)Cn2c(nnc2-c2cccc(O)c2)S1	0	0	0	24	0	66
O=C(COc1ccc(/C=N/NC(=O)c2cccnc2)cc1)Nc1ccccc1	0	0	-	29	0	0
O=C(CNc1ccc(Br)cc1)Nc1ccc(S(=O)(=O)N2CCCC2)cc1	0	-	-	-	0	-
C/C(=C(\CCO)SSCC1CCCO1)N(C=O)Cc1cnc(C)nc1N (stereo unspecified)	0	-	-	-	-	-
NS(=O)(=O)c1ccc(CCNC(=O)c2cc(-c3ccc(Br)cc3)nc3ccccc23)cc1	0	0	0	0	0	0
Cc1cccc(Cn2ncc(Cl)c(Cl)c2=O)c1	0	0	0	24	0	0
Cc1ccc(C(=O)c2sc(Nc3ccccc3F)c(S(=O)(=O)c3ccccc3)c2N)c(C)c1	0	-	-	-	-	-
COc1ccc(Cl)cc1NC(=O)c1cc(C)nc2c1c(C)nn2-c1ccccc1	0	-	-	-	-	-
C/C(=N\Nc1cccc(C(F)(F)F)c1)c1ccc(O)cc1	0	0	0	0	0	50
Cc1csc(NC(=O)c2ccc(C(=O)Nc3nc(C)cs3)cc2)n1	-	0	0	0	-	0
C=CCn1c(COc2ccc3c(c2)CCCC3)nnc1SCC(=O)Nc1cccc(SC)c1	0	0	0	47	0	58
Cc1ccn2cc(-c3cccc(S(=O)(=O)N4CCCC4)c3)nc2c1	0	0	0	19	0	0
CCOc1ccc2nc(SCC)[nH]c2c1	0	0	0	53.5	0	125.4
CCC(=O)Nc1ccc2c(c1)ncn2-c1ccc(C)cc1	0	0	0	36	0	96
CCCCOC(=O)c1ccc(NC(=O)c2ccoc2C)cc1	0	0	0	29	0	70
CCOC(=O)c1cccc(NC(=O)CCc2ccccc2)c1	0	0	0	16.0	0	0
O=C(N/N=C/c1ccco1)c1cc(C2CC2)[nH]n1	0	0	0	35.2	0	117.8
CCOc1ccc(S(=O)(=O)Nc2nc3ccccc3nc2Nc2ccc(N3CCOCC3)cc2)cc1	0	0	0	13	0	0
CCOc1ccc(OCc2ccc(C(=O)NCc3cccnc3)o2)cc1	0	0	-	0	0	0
O=C(NC1CCCCCC1)c1c(O)c2ccccc2[nH]c1=O	0	0	0	25	0	84
COc1ccc2c(c1)O/C(=C\c1ccco1)C2=O	0	0	?	30	0	0
O=c1c(-c2ccccc2)nc2cnc(N3CCOCC3)nc2n1Cc1ccc(F)cc1	-	-	0	-	-	-
CCC1CCc2sc(C(=O)O)cc2C1 (stereo unspecified)	0	0	0	0	0	0
COC(=O)c1cc(-c2ccccc2)sc1N	0	0	0	26	0	58
COc1ccc(OC)c(-c2cc(C(=O)N3CCOCC3)no2)c1	0	0	0	14	0	0
SMILES	Tb PYK inh	LmPK inhibitor	FBPA Giardia inh	CHX counter	RE007 growth inh	Shiga inhibitor
CC(=NCCN1CCCCC1)c1c(O)[nH]c(=O)[nH]c1=O	0	0	0	0	0	87.1
Cc1cc(C=O)c(O)cc1O	0	0	0	0	0	0
COc1ccc(Nc2nccc(NCCO)n2)cc1	-	-	0	41	-	72
O=C1C(C=Nc2ccccc2)=C(O)c2ccccc21	0	3.55µM	0	29.3	0	173.3
Cc1cc(OCC(=O)OCC(=O)NC2CCCC2)ccc1Cl	0	-	-	-	0	-
O=C(N/N=C/c1cn(-c2ccccc2)nc1-c1ccccc1)c1ccco1	0	0	0	20.8	0	42.0
CCOC(=O)c1c(C)[nH]c(C(=O)COC(=O)c2ccccc2NC(=O)c2ccco2)c1C	0	0	0	0	0	0
COC(=O)c1ccccc1NC(=O)c1ccc(CN2CC(=O)N3CCCCC3C2=O)cc1 (stereo unspecified)	0	-	-	-	-	-
Cc1[nH]c2ccccc2c1C(=O)C(=O)N1CCCc2ccccc21	0	0	0	50	0	64
COc1ccc(CNC(=O)C2CCN(S(=O)(=O)c3c(C)noc3/C=C/c3ccccc3F)CC2)cc1	0	-	-	-	-	-
Cc1ccc(-n2ncc3c(=O)n(CC(=O)N(C)C)cnc32)cc1	0	0	0	0	0	0
O=C(COC(=O)c1ccc(S(=O)(=O)N2CCCC2)cc1)Nc1ccccc1	0	-	-	-	0	-
O=C(N/N=C/c1ccco1)c1cccc(N2CCCC2=O)c1	0	0	0	29	0	+
Cc1ccc(N2C(=O)c3ccccc3C2=O)cc1	0	0	0	41	0	91
